PubChem BioAssay (Tox21)
Inconclusive results are not listed. The source made the active and inactive calls. Unless noted, the call rests on the fitted dose curve.

What was measured:
[1] = Nuclear factor erythroid 2-related factor 2/antioxidant responsive element (Nrf2/ARE) small molecule agonists: qHTS cell viability counter screen in human keratinocytes (AID 1919968; active means well fitted curve in the direction sought with a large enough effect in the repeat runs; an effect the other way counts as inactive or inconclusive; further: nearly all actives have a fitted effect of over 55% in size)
Procedure, shortened: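 Viability counter-screen: KeratinoSens reporter cells, DMSO-delivered compounds, 23 h at 37 C, CellTiter-Fluor fluorescence.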

[2] = Nuclear factor erythroid 2-related factor 2/antioxidant responsive element (Nrf2/ARE) small molecule agonists: luciferase reporter gene qHTS assay in human keratinocytes (AID 1919969); further: nearly all actives have a fitted effect of over 35% in size
[3] = biological target: Gonadotropin-releasing hormone receptor (Homo sapiens) (UniProt P30968); test: Human gonadotropin-releasing hormone receptor (GnRHR) small molecule agonists, calcium flux assay in GnRHR-HEK293 cells (AID 1920063); further: nearly all actives have a fitted effect of over 35% in size
Procedure, shortened: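 Tox21-format agonist screen using human GnRHR-expressing HEK293 cells and a fluorescent calcium dye; kinetic 3-min fluorescence reading after compound addition, 15-point concentration series run in triplicate.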

[4] = biological target: KiSS-1 receptor (Homo sapiens) (UniProt Q969F8); test: Human kisspeptin (KISS1R) small molecule agonists, calcium flux assay in KISS1R-HEK293 cells (AID 1920064; active means well fitted curve in the direction sought with a large enough effect in the repeat runs; an effect the other way counts as inactive or inconclusive)
Procedure, shortened: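 Intracellular calcium mobilization in KISS1R-HEK293 cells was recorded by fluorescence (Ex/Em 480/540) for 3 min following compound addition to cells pre-loaded 1 h with calcium dye.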

[5] = G protein-coupled receptor (GPCR) small molecule agonists, calcium flux assay: HEK293 wild type cell line counter screen (AID 1920065)
Procedure, shortened: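 In this agonist-mode screen, ATP is the positive control and DMSO the vehicle. Cells grow 18 h before a 1 h dye incubation at 37 C; signal is taken at Ex/Em 480/540 over 3 min.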

[6] = p53 small molecule agonists, cell-based qHTS assay with human liver microsomes (AID 1963577)
Procedure, shortened: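 Compounds act here after metabolic activation: human liver microsomes and NADPH, both at 0.5 mg/mL final, were co-added to p53RE-bla cells. Incubation ran 16 h at 37 C, followed by LiveBLAzer detection.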

[7] = p53 small molecule agonists, cell-based qHTS assay with rat liver microsomes (AID 1963578)
Procedure, shortened: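 Read-out is beta-lactamase reporter fluorescence (LiveBLAzer, 2 h, room temperature, dark) in p53RE-bla cells treated 16 h at 37 C with compound, rat liver microsomes and NADPH, both 0.5 mg/mL final.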

[8] = p53 small molecule agonists, cell-based qHTS assay with human liver microsomes: qHTS cell viability counter screen (AID 1963579); further: nearly all actives have a fitted effect of over 45% in size
Procedure, shortened: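 Cells carrying the p53 response-element beta-lactamase reporter are treated for 16 h at 37 C with test compounds in the presence of human liver microsomes and NADPH (both 0.5 mg/mL final); ATP-based CellTiter-Glo luminescence then reports viability.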

[9] = p53 small molecule agonists, cell-based qHTS assay with rat liver microsomes: qHTS cell viability counter screen (AID 1963580); further: nearly all actives have a fitted effect of over 45% in size
Procedure, shortened: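 In HCT-116 cells carrying a p53 response element-bla reporter, compounds were metabolically activated in situ by rat liver microsomes with NADPH over 16 h. Cell ATP content then served as the cytotoxicity measure.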

[10] = p53 small molecule agonists, cell-based qHTS assay: qHTS cell viability counter screen (AID 1963581); further: nearly all actives have a fitted effect of over 45% in size
Procedure, shortened: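 Compounds are pinned onto HCT-116 p53RE-bla cells and left 16 h at 37 C. Following the reporter FRET read, ATP is quantified by CellTiter-Glo luminescence after 30 min at room temperature.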

[11] = p53 small molecule agonists, cell-based qHTS assay (AID 1963582; active means well fitted activation curve with a large enough effect in the signal ratio in the repeat runs, not every such curve was filed as active; the % refers to the signal ratio)
Procedure, shortened: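 Agonist activity was scored from beta-lactamase FRET fluorescence in p53RE-bla cells treated 16 h at 37 C with compounds in DMSO, substrate incubation being 2 h at room temperature.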

[12] = biological target: 5-hydroxytryptamine receptor 2A (Homo sapiens) (UniProt P28223); test: 5-hydroxytryptamine receptor 2A (HTR2A) small molecule antagonists, cell-based qHTS assay (AID 1963586); further: nearly all actives have a fitted effect of over 45% in size
Procedure, shortened: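 Antagonist-mode intracellular calcium assay: DOI (4 nM) added after 5 min compound pre-incubation at room temperature to dye-loaded HTR2A-CHO cells. Fluorescence followed for 3 min, sampled every second.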

[13] = biological target: 5-hydroxytryptamine receptor 2A (Homo sapiens) (UniProt P28223); test: 5-hydroxytryptamine receptor 2A (HTR2A) small molecule agonists, cell-based qHTS assay (AID 1963587); further: nearly all actives have a fitted effect of over 30% in size
Procedure, shortened: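 HTR2A-CHO cells, plated 18 h at 37 C/5% CO2, dye-loaded 1 h at 37 C; compounds in DMSO added by pin tool (agonist mode). Intracellular calcium flux read as kinetic fluorescence on FDSS over 2 min at 1 s intervals.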

[14] = biological target: Muscarinic acetylcholine receptor M1 (Homo sapiens) (UniProt P11229); test: Cholinergic receptor muscarinic 1 (CHRM1) small molecule antagonists, cell-based qHTS assay (AID 1963588); further: nearly all actives have a fitted effect of over 40% in size
Procedure, shortened: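 CHRM1-CHO calcium-flux assay, antagonist mode. Cells were seeded 18 h, dye-loaded 1 h at 37 C and given compound for 5 min at RT, then acetylcholine was added at 50nM. FDSS fluorescence was read 3 min; 15 concentrations, three runs.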

[15] = biological target: Muscarinic acetylcholine receptor M1 (Homo sapiens) (UniProt P11229); test: Cholinergic receptor muscarinic 1 (CHRM1) small molecule agonists, cell-based qHTS assay (AID 1963589); further: nearly all actives have a fitted effect of over 35% in size
Procedure, shortened: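 Stable CHRM1-CHO cells (human receptor) were incubated 18 h, dye-loaded for 1 h at 37 C and exposed to test compounds for agonist activity, with calcium-dependent fluorescence followed kinetically.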

[16] = cAMP Responsive Elements (CRE) small molecule agonists, cell-based qHTS assay (AID 1963590)
Procedure, shortened: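 FRET-based beta-lactamase readout (LiveBLAzer B/G, 2 h RT) quantified CRE activation in HEK 293T CRE-bla cells after 3 h treatment with DMSO-dissolved compounds.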

[17] = cAMP Responsive Elements (CRE) small molecule antagonists, cell-based qHTS assay (AID 1963591; active means well fitted inhibition curve with a large enough effect in the signal ratio in the repeat runs, not every such curve was filed as active; the % refers to the signal ratio)
Procedure, shortened: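 qHTS in CRE-bla HEK 293T cells: compound in DMSO, then 0.25 uM NKH477 (final), 3 h at 37 °C/5% CO2; beta-lactamase FRET read-out after 2 h substrate incubation.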

[18] = biological target: Beta-2 adrenergic receptor (Homo sapiens) (UniProt P07550); test: Adrenergic beta2 receptor (ADRB2) small molecule antagonists, cell-based qHTS assay (AID 1963592); further: series mostly up to about 92 µM; nearly all actives have a fitted effect of over 50% in size
Procedure, shortened: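 Cells (CHO, stable ADRB2 overexpression) incubated 18-20hr at 37C; compounds added from DMSO; agonist mix (1nM isoproterenol, 100uM IBMX, 25uM Ro-20-1724) added; 0.5hr RT; d2-cAMP and anti-cAMP-cryptate added; 1hr RT; 665/615 nm read.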

[19] = biological target: Beta-2 adrenergic receptor (Homo sapiens) (UniProt P07550); test: Adrenergic beta2 receptor (ADRB2) small molecule agonists, cell-based qHTS assay (AID 1963593);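 further: CHO cells stably overexpressing human ADRB2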
Procedure, shortened: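 CHO cells stably over-expressing ADRB2 were plated overnight at 37C, then dosed with compounds plus a stimulation mix containing 100uM IBMX and 25uM Ro-20-1724 for 0.5hr at room temperature. cAMP was measured by HTRF competition, 1hr.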

[20] = biological target: D(2) dopamine receptor (Homo sapiens) (UniProt P14416); test: Dopamine D2 receptor (DRD2) small molecule agonists, cell-based qHTS assay (AID 1963594); further: nearly all actives have a fitted effect of over 35% in size
Procedure, shortened: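 HEK293 cells stably expressing DRD2 were cultured 24 h at 37 C, then given Ro20-1724 (0.1 mM final) and compounds for 10 min at room temperature. NKH477 (200nM) was then added for 30 min. cAMP was read by HTRF.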

Measured: Potency

Chain of Beta-2 adrenergic receptor (Homo sapiens) (P07550 whole entry, looked up): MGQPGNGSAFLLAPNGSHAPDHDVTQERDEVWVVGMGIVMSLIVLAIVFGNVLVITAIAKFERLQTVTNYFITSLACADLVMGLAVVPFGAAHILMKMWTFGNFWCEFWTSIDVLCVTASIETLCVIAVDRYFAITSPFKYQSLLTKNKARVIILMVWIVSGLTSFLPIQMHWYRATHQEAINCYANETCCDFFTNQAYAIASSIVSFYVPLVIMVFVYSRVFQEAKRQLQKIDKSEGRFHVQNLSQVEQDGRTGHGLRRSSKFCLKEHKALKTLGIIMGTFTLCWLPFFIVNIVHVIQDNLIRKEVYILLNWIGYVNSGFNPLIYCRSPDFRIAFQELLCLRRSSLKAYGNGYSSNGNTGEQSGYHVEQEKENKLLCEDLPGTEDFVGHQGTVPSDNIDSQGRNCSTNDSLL
Chain of KiSS-1 receptor (Homo sapiens) (Q969F8 whole entry, looked up): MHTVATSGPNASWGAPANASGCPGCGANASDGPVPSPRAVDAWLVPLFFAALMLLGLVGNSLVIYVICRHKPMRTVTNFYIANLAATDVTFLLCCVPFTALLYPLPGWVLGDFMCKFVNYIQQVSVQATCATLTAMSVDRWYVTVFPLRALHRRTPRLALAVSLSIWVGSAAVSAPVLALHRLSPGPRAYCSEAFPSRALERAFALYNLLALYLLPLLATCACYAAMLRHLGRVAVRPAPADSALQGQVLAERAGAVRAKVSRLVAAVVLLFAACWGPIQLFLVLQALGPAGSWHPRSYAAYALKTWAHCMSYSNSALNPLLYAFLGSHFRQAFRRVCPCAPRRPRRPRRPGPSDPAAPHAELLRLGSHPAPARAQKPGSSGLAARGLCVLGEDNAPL
Chain of Muscarinic acetylcholine receptor M1 (Homo sapiens) (P11229 whole entry, looked up): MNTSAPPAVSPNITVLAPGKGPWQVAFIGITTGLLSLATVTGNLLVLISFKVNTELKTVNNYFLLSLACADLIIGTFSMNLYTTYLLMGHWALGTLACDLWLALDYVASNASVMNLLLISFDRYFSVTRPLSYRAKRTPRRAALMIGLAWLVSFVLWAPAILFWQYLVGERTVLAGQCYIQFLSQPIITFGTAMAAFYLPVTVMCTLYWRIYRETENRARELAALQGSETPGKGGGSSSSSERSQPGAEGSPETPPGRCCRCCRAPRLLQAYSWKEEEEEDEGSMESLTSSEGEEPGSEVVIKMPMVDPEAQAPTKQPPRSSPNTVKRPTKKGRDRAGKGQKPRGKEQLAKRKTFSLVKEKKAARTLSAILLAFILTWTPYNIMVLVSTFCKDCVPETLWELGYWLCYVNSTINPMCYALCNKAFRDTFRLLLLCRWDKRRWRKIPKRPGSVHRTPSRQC
Chain of 5-hydroxytryptamine receptor 2A (Homo sapiens) (P28223 whole entry, looked up): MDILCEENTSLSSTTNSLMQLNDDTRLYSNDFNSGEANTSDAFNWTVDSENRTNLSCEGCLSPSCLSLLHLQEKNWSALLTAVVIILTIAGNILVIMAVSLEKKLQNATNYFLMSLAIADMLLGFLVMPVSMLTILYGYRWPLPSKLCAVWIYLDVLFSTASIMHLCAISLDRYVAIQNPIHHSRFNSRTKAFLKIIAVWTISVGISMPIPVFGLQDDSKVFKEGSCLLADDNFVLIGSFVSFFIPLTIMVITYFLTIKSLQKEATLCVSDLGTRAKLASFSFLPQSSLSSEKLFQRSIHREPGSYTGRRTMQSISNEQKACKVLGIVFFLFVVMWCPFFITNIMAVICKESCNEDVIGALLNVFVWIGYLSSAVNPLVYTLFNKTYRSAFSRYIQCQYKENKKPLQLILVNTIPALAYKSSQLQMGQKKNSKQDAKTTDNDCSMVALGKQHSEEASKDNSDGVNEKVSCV
Chain of Gonadotropin-releasing hormone receptor (Homo sapiens) (P30968 whole entry, looked up): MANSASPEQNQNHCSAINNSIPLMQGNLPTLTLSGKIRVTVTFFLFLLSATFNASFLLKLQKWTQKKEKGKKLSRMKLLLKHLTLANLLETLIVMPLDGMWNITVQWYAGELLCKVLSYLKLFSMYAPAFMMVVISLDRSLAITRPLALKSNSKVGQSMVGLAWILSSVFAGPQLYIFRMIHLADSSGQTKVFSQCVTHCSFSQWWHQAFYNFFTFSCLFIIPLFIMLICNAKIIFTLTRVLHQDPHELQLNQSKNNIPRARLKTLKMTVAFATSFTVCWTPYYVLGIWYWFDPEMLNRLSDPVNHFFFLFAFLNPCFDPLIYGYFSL
Chain of D(2) dopamine receptor (Homo sapiens) (P14416 whole entry, looked up): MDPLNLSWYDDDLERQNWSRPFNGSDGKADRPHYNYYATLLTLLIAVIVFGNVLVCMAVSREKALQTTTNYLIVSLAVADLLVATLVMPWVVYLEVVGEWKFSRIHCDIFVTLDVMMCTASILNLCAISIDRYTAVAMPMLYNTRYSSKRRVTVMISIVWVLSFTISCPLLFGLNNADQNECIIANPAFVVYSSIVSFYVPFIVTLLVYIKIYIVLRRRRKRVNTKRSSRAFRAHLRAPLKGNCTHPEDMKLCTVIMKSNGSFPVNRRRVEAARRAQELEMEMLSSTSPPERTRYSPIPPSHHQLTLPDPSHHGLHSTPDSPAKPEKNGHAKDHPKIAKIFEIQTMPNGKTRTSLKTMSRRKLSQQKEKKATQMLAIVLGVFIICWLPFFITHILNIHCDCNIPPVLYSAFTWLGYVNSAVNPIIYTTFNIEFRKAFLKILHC

C=CC(=O)OCCN(CC)CC
inactive: all assays above

CC(C)(C)OCC1CO1 (stereo not given)
inactive: all assays above

CC(C)c1cc2c(cc1S(=O)(=O)O)[C@@]1(C)CCC[C@@](C)(C(=O)O)[C@@H]1CC2
inactive: all assays above

NC(=S)N/N=C/c1cccnc1
inactive: all assays above

CC(C)C(=O)OC(=O)C(C)C
inactive: all assays above

CCN(CC)CC(=O)OCC(=O)[C@@]1(O)CC[C@H]2[C@@H]3CCC4=CC(=O)CC[C@]4(C)[C@H]3[C@@H](O)C[C@@]21C
inactive: all assays above

CCOC(=O)NCCC[Si](OCC)(OCC)OCC
inactive: all assays above

C1CCC(SSC2CCCCC2)CC1
inactive: all assays above
